In PubChem BioAssay (NCATS):
Records with an inconclusive call do not appear. Values without a mark were called inactive. Calls of active or inactive are those of the source. Calls come from the whole dose curve; as a rule, active = well fitted activation curve with a large enough effect; inconclusive = small, poorly fitted or top-dose-only effect; inactive = no such curve, though single readings can be large or run the other way.

Target: Cellular tumor antigen p53 (Homo sapiens) (UniProt P04637)
Assay: Primary qHTS for small molecule compounds that upregulate eGFP-tagged delta133p53alpha (in N-terminal) cells. (AID 2060322); note: nearly all actives have a fitted effect of over 75% in size;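 for activation: series mostly up to about 56 µM; 0% = DMSO vehicle and 100% = reference activator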
Conditions: NCI-H358 eGFP-delta133p53alpha fluorescence, 24 h; activation: active compounds read high
How it was run: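 NCI-H358 cells pre-induced 24 h with 10 ng/ml doxycycline for eGFP-delta133p53alpha, plated dox-free and exposed 24 h at 37C to titrated compounds. Fixed, Hoechst-stained; gated GFP peak intensity by laser scanning cytometry, normalized to DMSO (0%) and 57.5 uM 5-azacytidine (100%).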
Potency is the fitted concentration of half-maximal effect.

Sequence of Cellular tumor antigen p53 (Homo sapiens) (P04637 whole entry, looked up): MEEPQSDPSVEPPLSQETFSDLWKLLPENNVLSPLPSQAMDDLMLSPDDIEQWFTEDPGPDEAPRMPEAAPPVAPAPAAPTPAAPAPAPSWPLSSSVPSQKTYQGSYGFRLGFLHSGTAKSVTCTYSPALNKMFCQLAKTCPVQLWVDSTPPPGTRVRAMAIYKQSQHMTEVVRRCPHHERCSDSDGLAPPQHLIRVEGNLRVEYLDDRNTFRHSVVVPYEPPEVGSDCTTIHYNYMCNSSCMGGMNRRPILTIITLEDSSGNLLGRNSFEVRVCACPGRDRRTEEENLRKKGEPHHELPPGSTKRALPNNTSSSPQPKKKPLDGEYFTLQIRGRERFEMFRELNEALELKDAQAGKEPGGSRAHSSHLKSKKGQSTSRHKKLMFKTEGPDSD

| SMILES | activation | Potency |
| --- | --- | --- |
| O=C(O)c1ccccc1OP(=O)(O)O | -6.21% | – |
| O=C(c1ccc(F)cc1)C1CCN(CCn2c(=S)[nH]c3ccccc3c2=O)CC1 | -8.47% | – |
| C[C@@]12CCC[C@H]1[C@@H]1CC[C@H]3C[C@@H](O)CC[C@]3(C)[C@H]1CC2 | -12.6% | – |
| C=C1C(=CC=C2CCCC3(C)[C@@H]([C@H](C)C=CC=CC(O)(CC)CC)CC[C@@H]23)C[C@@H](O)C[C@@H]1O (some centres not stated) | -6.37% | – |
| NS(=O)(=O)c1cc(-c2nn[nH]n2)c(NCc2cccs2)cc1Cl | 5.02% | – |
| NS(=O)(=O)c1ccc(NC(=O)CCC(=O)O)cc1 | 14.1% | – |
| O=S1(=O)c2cccc3cccc(c23)N1CCCN1CCN(c2ccc(F)cc2)CC1 | 8.47% | – |
| CC=CCC=CCCC(=O)[C@H]1O[C@@H]1C(N)=O | -3.35% | – |
| CCC(C)(CN(C)C)OC(=O)c1ccccc1 (configuration not stated) | -10.9% | – |
| O=C(O)c1ccccc1C(=O)Nc1ccc(S(=O)(=O)Nc2nccs2)cc1 | 8.47% | – |
| CC(=O)OC[C@H]1O[C@@H](n2cnc(N)nc2=O)[C@H](OC(C)=O)[C@@H]1OC(C)=O | -22.3% | – |
| Cn1cc(C2=C(c3cn(CCCN)c4ccccc34)C(=O)NC2=O)c2ccccc21 | – | 24.3 µM (active) |
| COc1ccc2cc1Oc1cc3c(cc1OC)CC[N+](C)(C)[C@H]3Cc1ccc(cc1)Oc1c(OC)c(OC)cc3c1[C@@H](C2)[N+](C)(C)CC3 | 13% | – |
| CC(C)(C)NCC(O)COc1cccc2c1C[C@H](O)[C@H](O)C2 (some centres not stated) | 0% | – |
| C=CC(=O)Nc1cc(NC(=O)c2ccc(C)c(NC(=O)c3ccno3)c2)cc(C(F)(F)F)c1 | 4.58% | – |
| CCCCCC(N)=O | -17.5% | – |
| CCCCOc1ccc(C(=O)CCN2CCCCC2)cc1 | 10.9% | – |
| C[C@H](CCC(=O)O)[C@H]1CC[C@H]2[C@@H]3[C@H](O)C[C@@H]4C[C@H](O)CC[C@]4(C)[C@@H]3CC[C@]12C | -19.5% | – |
| CCOC(=O)c1ccc(N)cc1 | 8.37% | – |
| O=C(O)c1ccc(S(=O)(=O)N(Cl)Cl)cc1 | 20.9% | – |
| CC(NC(=O)c1ccccc1N=Cc1c(O)ccc2ccccc12)c1ccccc1 (configuration not stated) | – | 43.2 µM (active) |
| CCOc1ccc(Cc2cc([C@@H]3O[C@H](CO)[C@@H](O)[C@H](O)[C@@H]3O)ccc2Cl)cc1 | -1.71% | – |
